# Experimental data reported in PubChem BioAssay (NCATS).
# Results filed as inconclusive are left out. A number with no mark means an inactive call. The call rests on the fitted dose curve; in most records, active means well fitted activation curve with a large enough effect; inconclusive means small, poorly fitted or top-dose-only effect; inactive means no such curve, though single readings can be large or run the other way.
# Target: Cellular tumor antigen p53 (Homo sapiens) (UniProt P04637)
# Assay: Primary qHTS for small molecule compounds that upregulate eGFP-tagged delta133p53alpha (in N-terminal) cells. (AID 2060322);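 further: series mostly up to about 56 µM; 0% = DMSO vehicle and 100% = reference activator; nearly all actives have a fitted effect of over 75% in size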
# Details: NCI-H358 eGFP-delta133p53alpha fluorescence, 24 h; activation: stronger effect = higher value
# In short: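 NCI-H358 cells pre-induced 24 h with 10 ng/ml doxycycline to express N-terminal eGFP-delta133p53alpha, then dosed 24 h at 37C without doxycycline; fixed, Hoechst-stained, GFP intensity by laser scanning cytometry, normalized to DMSO (0%) and 57.5 uM 5-azacytidine (100%).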
# Chain of Cellular tumor antigen p53 (Homo sapiens) (P04637 whole entry, looked up): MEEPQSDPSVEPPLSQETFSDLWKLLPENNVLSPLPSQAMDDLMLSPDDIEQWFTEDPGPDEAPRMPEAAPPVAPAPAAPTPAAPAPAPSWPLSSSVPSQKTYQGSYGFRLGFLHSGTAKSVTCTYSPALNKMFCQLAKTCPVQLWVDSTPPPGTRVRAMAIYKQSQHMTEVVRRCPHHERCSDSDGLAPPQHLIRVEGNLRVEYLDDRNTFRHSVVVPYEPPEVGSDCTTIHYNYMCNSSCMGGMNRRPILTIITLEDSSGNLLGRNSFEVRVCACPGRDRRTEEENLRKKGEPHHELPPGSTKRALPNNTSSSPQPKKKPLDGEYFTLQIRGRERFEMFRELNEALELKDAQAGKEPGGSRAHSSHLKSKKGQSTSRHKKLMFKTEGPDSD
row,SMILES,activation [%]
1,Cc1oc(=O)oc1COC(=O)[C@@H]1N2C(=O)[C@@H](NC(=O)[C@H](N)c3ccccc3)[C@H]2SC1(C)C,-5.08
2,COc1ccc(NS(=O)(=O)c2ccc(N)cc2)nn1,6.69
3,CCOc1ccc(NC(=O)CC(C)O)cc1 (stereo not given),-0.837
4,CC(C)[N+]1(C)[C@@H]2CC[C@H]1CC(OC(=O)C(CO)c1ccccc1)C2 (stereo not given in full),33.8
5,CC(=O)O[C@]1(C(C)=O)CC[C@H]2[C@@H]3C=C(Cl)C4=CC(=O)CC[C@]4(C)[C@H]3CC[C@@]21C,-6.69
6,OC[C@H]1O[C@@H](n2cnc3c2NC=NC[C@@H]3O)C[C@H]1O,-21
7,Cc1c(N)cccc1C(F)(F)F,-19.8
8,N#CC1(c2ccc(F)cc2)CCC(=O)CC1,-18.6
9,C=CCc1ccc(O)c(OC)c1,15.1
10,C[n+]1c2cc(N)ccc2cc2ccc(N)cc21 (tested in a mixture with another compound),-29.9
11,O=C(COCCOCCOCC(=O)Nc1c(I)cc(I)c(C(=O)O)c1I)Nc1c(I)cc(I)c(C(=O)O)c1I,10
12,OC(CCCN1CCCCC1)(c1ccccc1)c1ccccc1,-16.4
13,O=C(Nc1ccccc1)Nc1ccc(-c2ccc(C(=O)[C@H]3CCC[C@H]3C(=O)O)cc2)cc1,-3.35
14,NCc1ccc(S(N)(=O)=O)cc1,-15.9
15,[O-][n+]1cccc(/C(Cl)=N/OC[C@@H](O)CN2CCCCC2)c1,-6.69
